PubChem BioAssay AID488789 (Broad Institute, 2010)
Results with a measured potency or affinity are listed apart. Inconclusive results are not listed. Calls of active or inactive are those of the source.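 The calls were made as follows: active = samples whose fitted half-maximal inhibition concentration is no more than ten times the top valid dose tested; inconclusive = flat response between -70 and -30, or invalid curve fit; inactive = flat within 30 of zero, potency above limit, or signal rising.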

Target: Trypsin (Sus scrofa) (UniProt P00761)
Sequence (P00761 whole entry, looked up): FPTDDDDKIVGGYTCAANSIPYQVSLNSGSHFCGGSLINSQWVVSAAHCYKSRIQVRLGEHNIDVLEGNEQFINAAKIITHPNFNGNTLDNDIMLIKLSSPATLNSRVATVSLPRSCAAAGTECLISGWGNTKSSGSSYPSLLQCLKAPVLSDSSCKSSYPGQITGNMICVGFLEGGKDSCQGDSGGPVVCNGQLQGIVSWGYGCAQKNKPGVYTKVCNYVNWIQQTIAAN
Assay: trypsin protease activity blockade – biochemical, quenched peptide fluorescence, cherry-pick, selectivity assay for Rce1 protease inhibitor project, dose response (AID 488789);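 also: more negative means stronger trypsin inhibition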
Conditions: porcine trypsin, quenched peptide cleavage fluorescence; series mostly up to 10 µM

outcome, inactive:
CCOC(=O)c1c(NC(=O)COc2ccccc2F)sc2c1CC(C)(C)NC2(C)C
CCSc1nc2c(c(=O)[nH]1)C(c1ccccn1)C1=C(CC(C)(C)CC1=O)N2 (configuration not stated)
Nc1nnnn1/N=C/c1cccc(OCc2ccccc2Cl)c1
CCC1CCCCN1C(=O)NC(=O)c1ccccc1 (configuration not stated)
Cc1cccc(OCCCN2C(=O)C(=O)c3cc(C)ccc32)c1
CCCN(CCC)CCNC(=O)c1cc2c(-c3ccccc3F)nn(C)c2s1
CN(C)CCN(C(=O)c1ccc2ccccc2c1)c1nc2ccc(F)cc2s1
CCn1cc(/C=C(\NC(=O)c2ccccc2F)C(=O)N2CCOCC2)c2ccccc21
COC(=O)c1nc(N)sc1-c1ccc(Cl)c(Cl)c1
COc1ccc(-c2c(C)oc3c(CN4CCN(C)CC4)c(O)ccc3c2=O)cc1
CC1CCN(C(=O)C2CCN(S(=O)(=O)c3ccc(-n4cnnn4)cc3)CC2)CC1
COC(=O)CSc1nc(N)c2c3c(sc2n1)C(c1ccccc1)SC(c1ccccc1)C3 (configuration not stated)
Cc1cc(Cl)c2oc(C(=O)N3CCN(C(=O)c4ccco4)CC3)c(C)c2c1
Nc1nc2n[nH]nc2c(=O)[nH]1
COc1ccc(C2c3c(ncn(CCCO)c3=N)Oc3ccc4ccccc4c32)cc1 (configuration not stated)
COC(C/C=C/[C@H](O)[C@H](C)OCc1ccccc1)OC
O=C(CC1(O)C(=O)N(C/C=C/c2ccccc2)c2ccccc21)c1ccccn1 (configuration not stated)
COc1ccc(-c2nc3ncccc3o2)cc1NC(=O)c1ccco1
COCc1cc(C)n(CC(=O)NCc2ccccc2)c(=O)c1C#N
COc1ccc([N+](=O)[O-])cc1CSc1ccccn1
COc1ccc(C)cc1NC(=O)CN1C(=O)COc2ccc(S(=O)(=O)N3CCOCC3)cc21
Cc1ccc(-c2nc(Nc3ccc(N4CCOCC4)cc3)c3ccccc3n2)cc1
CC(C)CNC(=O)COc1cccc(C(=O)NCc2ccccc2)c1
CNC(=S)N/N=C/c1cn(Cc2c(F)cccc2Cl)c2ccccc12
COC(C/C=C/C(=O)[C@H](C)OCc1ccccc1)OC
N#Cc1c(OCC(=O)c2ccccc2)nc2c(c1-c1ccco1)CCc1ccccc1-2
O=C(Nc1ccc(N2CCOCC2)c(Cl)c1)c1cc2ccccc2o1
COc1ccc(C(CNC(=O)COc2cc(C)c(Cl)c(C)c2)N2CCCCC2)cc1 (configuration not stated)
O=C1CN(C(=O)NCC(=O)N2CCCC2)c2ccccc2N1
Cc1cccc(-c2nnc(SCc3ccc(C#N)cc3)n2Cc2ccco2)c1
CC(C)N1CCN(S(=O)(=O)c2ccc3ccccc3c2)CC1
Cc1ccccc1OC(C)C(=O)N1CCC(Cc2ccccc2)CC1 (configuration not stated)
O=C(/C=C/c1cn(-c2ccccc2)nc1-c1cccs1)NCCN1CCOCC1
CC(C)CC(=O)Nc1ccc2oc(-c3cccnc3)nc2c1
COc1cccc(/C=N/NC(=O)c2nnn(-c3nonc3N)c2C(C)C)c1OCc1ccc(F)cc1
O=C(O)CCc1ccc(-c2cccs2)n1Cc1ccco1
O=C(NCC1CC1)c1cc(-c2ccccc2)nn1CC1CC(c2cccc([N+](=O)[O-])c2)=NO1 (configuration not stated)
